PubChem BioAssay (Tox21)
Records with an inconclusive call do not appear. Entries that show only a call come without a potency. The source made the active and inactive calls. Calls follow the shape of the dose curve; as a rule, active = well fitted inhibition curve with a large enough effect in the repeat runs; inconclusive = weak or mixed curves; inactive = no such curve, though single readings can be large or run the other way. Positions of bridges follow the written chain, without caps; N, C: chain ends. Residues, ends and D or L forms follow the SMILES beside them.

Each compound was assayed against Aromatase (Homo sapiens) (UniProt P11511) (assay: qHTS assay to identify aromatase inhibitors (AID 743083; also: nearly all actives have a fitted effect of over 55% in size)). Conditions: MCF-7 aro ERE, testosterone-driven ERE luciferase, 24 h; series mostly up to 70.3 µM.
Potency is read from the fitted curve at half-maximal effect.

Sequence of Aromatase (Homo sapiens) (P11511 whole entry, looked up): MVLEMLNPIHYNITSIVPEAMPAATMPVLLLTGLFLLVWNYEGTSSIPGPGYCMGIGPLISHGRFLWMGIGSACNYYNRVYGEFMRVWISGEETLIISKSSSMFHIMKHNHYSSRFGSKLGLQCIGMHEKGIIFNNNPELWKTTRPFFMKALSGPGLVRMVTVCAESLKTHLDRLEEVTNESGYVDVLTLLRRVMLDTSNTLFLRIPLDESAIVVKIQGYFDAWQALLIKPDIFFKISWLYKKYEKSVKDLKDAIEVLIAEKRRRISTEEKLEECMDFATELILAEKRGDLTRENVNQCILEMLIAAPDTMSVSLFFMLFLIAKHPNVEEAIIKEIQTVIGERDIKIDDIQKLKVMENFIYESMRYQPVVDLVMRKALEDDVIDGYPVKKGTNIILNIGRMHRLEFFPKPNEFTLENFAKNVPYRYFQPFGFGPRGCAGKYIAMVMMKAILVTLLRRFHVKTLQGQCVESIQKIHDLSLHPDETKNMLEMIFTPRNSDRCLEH

SMILES | Potency
COc1ccc(-c2noc(CC(=O)O)c2-c2ccc(OC)cc2)cc1 | inactive
O=C(OC1C[C@@H]2CC3C[C@H](C1)N2CC3=O)c1c[nH]c2ccccc12 (some centres not stated) | inactive
CN1c2cc(O)c(N=NC(N)=O)cc2CC1S(=O)(=O)O (configuration not stated) | inactive
CSc1nc2cc(Oc3cccc(Cl)c3Cl)c(Cl)cc2[nH]1 | 23.7 µM (active)
CCCCCCCCCCCCCCCCCCCCCC(=O)Nc1ccn([C@@H]2O[C@H](CO)[C@@H](O)[C@@H]2O)c(=O)n1 | inactive
COc1ccc(CC2c3cc(OC)c(OC)cc3CC[N+]2(C)CCC(=O)OCCCCCOC(=O)CC[N+]2(C)CCc3cc(OC)c(OC)cc3C2Cc2ccc(OC)c(OC)c2)cc1OC (configuration not stated) | inactive
CC#CCC(C)[C@H](O)/C=C/[C@@H]1[C@H]2c3cccc(CCCC(=O)O)c3O[C@H]2C[C@H]1O (some centres not stated) | inactive
CCCCCCC(=O)O[C@H]1CC[C@H]2[C@@H]3CCc4cc(O)ccc4[C@H]3CC[C@]12C | inactive
CCCCC(C)(O)C/C=C/[C@H]1[C@H](O)CC(=O)[C@@H]1CCCCCCC(=O)OC (some centres not stated) | inactive
O=C(O)CN(CC(=O)O)CC1=CC2C(=CC1=O)Oc1cc(O)c(CN(CC(=O)O)CC(=O)O)cc1C21OC(=O)c2ccccc21 (configuration not stated) | inactive
C/C1=C2N=C(/C=C3N=C(/C(C)=C4\[N-]C(C(CC(N)=O)C4(C)CCC(=O)NCC(C)OP(=O)([O-])OC4C(CO)OC(n5cnc6cc(C)c(C)cc65)C4O)C4(C)N=C1C(CCC(N)=O)C4(C)CC(N)=O)C(CCC(N)=O)C\3(C)C)C(CCC(N)=O)C/2(C)CC(N)=O.[CH3-].[Co+3] (configuration not stated) | 13.3 µM (active)
CCC(=O)O[C@H]1CC[C@H]2[C@@H]3CCc4cc(O)ccc4[C@H]3CC[C@]12C | inactive
CCOc1ccc(N=Nc2ccc(N)cc2N)cc1 | inactive
CCCCCCCCCCCCCCCCCC(=O)OCC(C)O (configuration not stated) | inactive
O=P(O)(O)C(Sc1ccc(Cl)cc1)P(=O)(O)O | inactive
C/C1=C2N=C(/C=C3N=C(/C(C)=C4\[N-][C@@](C)([C@@H]5N=C1[C@](C)(CCC(=O)NCC(C)OP(=O)(O)O[C@H]1[C@@H](O)[C@@H](n6cnc7cc(C)c(C)cc76)O[C@@H]1CO)[C@H]5CC(N)=O)[C@@](C)(CC(N)=O)[C@@H]4CCC(N)=O)[C@@](C)(CC(N)=O)[C@@H]\3CCC(N)=O)C(C)(C)[C@@H]/2CCC(N)=O.CC(=O)O.[Co] (some centres not stated) | 26.6 µM (active)
C=C1CC[C@@H]2[C@](C)(CO)[C@H](O)CC[C@@]2(C)[C@@H]1C/C=C1/C(=O)OC[C@H]1O | inactive
CC(=O)Nc1c(I)c(C(=O)O)c(I)c(N(C)C(C)=O)c1I | inactive
CC(=O)Oc1cccc(C(=O)O)c1OC(C)=O | inactive
CC(C)NCC(O)COc1ccccc1-n1cccc1 (configuration not stated) | inactive
CC(CC(c1ccccc1)c1ccccc1)NC(C)(C)C (configuration not stated) | inactive
C=C1C(=O)O[C@H]2[C@H]1CC/C(C)=C\CC[C@@]1(C)O[C@@H]21 | 21.1 µM (active)
CC(CCc1ccc(O)cc1)NCC(O)c1ccc(O)cc1 (configuration not stated) | inactive
CC(=O)O[C@]1(C(C)=O)CC[C@H]2[C@@H]3CCC4=CC(=O)CC[C@]4(C)[C@@]3(F)[C@@H](O)C[C@@]21C | inactive
NCCCC[C@H](NC(=O)[C@@H]1CCCN1C(=O)[C@@H]1CSSC[C@H](NC(=O)CNC(=O)CNC(=O)CN)C(=O)N[C@@H](Cc2ccc(O)cc2)C(=O)N[C@@H](Cc2ccccc2)C(=O)N[C@@H](CCC(N)=O)C(=O)N[C@@H](CC(N)=O)C(=O)N1)C(=O)NCC(N)=O (H-GGGCYFQNCPKG-NH2; disulfide 4-9) | inactive
N#CC(c1ccc(Cl)cc1)c1c(Cl)cc(-n2ncc(=O)[nH]c2=O)cc1Cl (configuration not stated) | inactive
C[C@H](/C=C/[C@H](C)C(C)(C)O)[C@H]1CC[C@H]2/C(=C/C=C3C[C@@H](O)C[C@H](O)C3)CCC[C@]12C | inactive
